These results are taken from PubChem BioAssay AID430 (Sanford-Burnham Center for Chemical Genomics, 2006).

The structures appear in SMILES notation. Screen size: about 63,000 compounds; about 1,100 (1.7%) were called active. Rule as the data show it: active = cytotoxicity above about 50%; inactive = the rest. This excerpt belongs to a sample that is enriched for actives. Entries with a potency or affinity are not part of this list.

The nature of the assay: cytotoxicity in HPDE-C7 cells, cell-based, fluorescence, HTS (AID 430).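 Also: cells exposed to compound for 48 hours before viability readout; 0% = vehicle and 100% = reference cytotoxic drug.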 The following applies: HPDE-C7 pancreatic duct cells viability, at 10 µM, hits give high values.
As for `COc1ccc(S(=O)(=O)N(C)CC(=O)O)c2ccccc12`, the cytotoxicity was 1.2% (inactive).

For the compound `O=C1c2ccccc2-c2onc3ccc(NCc4ccco4)c1c23`, the cytotoxicity was 62.1% (active).

Turning to `O=S(=O)(Nc1nnc(-c2ccccc2)s1)c1ccc(Cl)cc1`, the cytotoxicity was 8.8% (inactive).

As for `CCC(=O)N1CCN(c2ccc(NC(=O)c3ccc4c(c3)OCO4)cc2)CC1`, the cytotoxicity was -5.7% (inactive).

For the compound `O=C(CCc1nc2ccccc2[nH]1)Nc1ccccc1`, the cytotoxicity was -8.6% (inactive).

Turning to `CCC(=O)Nc1ccc2c(c1)ncn2-c1ccccc1OC`, the cytotoxicity was -35.6% (inactive).

As to `CN(CCC#N)S(=O)(=O)c1ccc2c(c1)c(=O)n(C)c(=O)n2C`, the cytotoxicity was -12.5% (inactive).

With `COc1ccc(CCN2C(=O)c3[nH]nc(-c4ccccc4O)c3C2c2cccc(O)c2)cc1OC` (centres undefined), the cytotoxicity is 66% (active).

In the case of `Cc1cccn2c(=O)c3cc(C(=O)N4CCN(c5ccccc5)CC4)n(C)c3nc12`, the cytotoxicity was -18.3% (inactive).

Take `O=C(NCCOC(=O)c1ccc(Cl)c(S(=O)(=O)N2CCCCC2)c1)c1ccncc1`: the cytotoxicity is -9.8% (inactive).

In the case of `Cc1ccc2c(c1)N(CCCC(=O)NCC1COc3ccccc3O1)C(=O)CO2` (centres undefined), the cytotoxicity is -5.2% (inactive).

With `O=C(CCc1ccccc1)Nc1ccncc1`, the cytotoxicity was 0.1% (inactive).

On to `c1ccc(-n2nnnc2SCCCSc2nc3ccccc3s2)cc1`, for which the cytotoxicity is 5.8% (inactive).

Turning to `CCOC(=O)Cc1csc(NS(=O)(=O)c2ccc3c4c(cccc24)C(=O)N3CC)n1`, the cytotoxicity is 8.7% (inactive).

`O=C(CSc1nnc(C2CC2)n1Cc1ccccc1)c1ccc(S(=O)(=O)N2CCOCC2)cc1`: the cytotoxicity was -8.3% (inactive).

As to `O=C(O)c1cc(Cl)ccc1NC(=O)C1CCCO1` (centres undefined), the cytotoxicity is -8.9% (inactive).

Regarding `Cn1c(SCc2c(F)cccc2Cl)nnc1-c1cccs1`, the cytotoxicity is -2.8% (inactive).

Take `COC(=O)CNC(=O)COC(=O)C(Cc1ccccc1)NC(=O)c1ccco1` (centres undefined): the cytotoxicity is 6% (inactive).

Take `CCCOc1ccc(C2C(=O)N(C3CCCCC3)CC(=O)N2CCC)cc1OC` (centres undefined): the cytotoxicity was -24.3% (inactive).

Regarding `CC12CC(NC(=O)N1c1cccc(C(=O)NCc3ccc4c(c3)OCO4)c1)c1cc(Cl)ccc1O2` (centres undefined), the cytotoxicity is 27.3% (inactive).

For the compound `Cc1nc(N2CCN(C(=O)c3ccco3)CC2)c2c3c(sc2n1)CCC3`, the cytotoxicity was 8.5% (inactive).

For the compound `CCOC(=O)Cc1csc(NC(=O)CSc2ncnc3c2cnn3-c2ccc(OC)cc2)n1`, the cytotoxicity is -6.9% (inactive).

For `COc1ccc(-c2cc(C(F)(F)F)nc(SCCC(=O)NCc3ccco3)n2)cc1`, the cytotoxicity is -3.2% (inactive).

As for `Cc1nnc(SCc2ccccc2Cl)n1CC1CCCO1` (centres undefined), the cytotoxicity was -11.9% (inactive).

Consider `CCOC(=O)CN1C(=O)C(=O)c2cccc(C)c21`, for which the cytotoxicity is -46.9% (inactive).

Consider `O=C(NCCN1CCOCC1)c1ccc(-c2ccccc2)cc1`, for which the cytotoxicity was 2.5% (inactive).

Regarding `Cc1occc1C(=O)Nc1cccnc1`, the cytotoxicity was -15.1% (inactive).

Regarding `CN(C)c1ccc2c(c1)OC(N)=C(C#N)C2c1cccc(F)c1` (centres undefined), the cytotoxicity was 62.6% (active).

As for `O=C(Nc1c(F)cc(F)cc1Br)c1cc(-c2ccc(O)cc2)on1`, the cytotoxicity is 54.4% (active).

On to `COc1ccc2c(c1)C(=O)CC(c1ccccc1F)O2` (centres undefined), for which the cytotoxicity is -4.1% (inactive).

Regarding `COCC(C)NC(=O)CCS(=O)(=O)c1nc(-c2ccc(OC)cc2)cc(C(F)(F)F)n1` (centres undefined), the cytotoxicity is 66.1% (active).

With `O=C(CC(SCc1ccco1)c1ccc(O)cc1)c1cccs1` (centres undefined), the cytotoxicity is 54.4% (active).

`c1ccc(-c2nnc(-c3ccccn3)nn2)nc1`: the cytotoxicity is 6.6% (inactive).

For the compound `CCOC(=O)c1ccc(NC(=O)C23CCC(C)(C(=O)O2)C3(C)C)cc1` (centres undefined), the cytotoxicity was -7.6% (inactive).

`Cc1cccc(N2CCN(CCNC(=O)c3cc4c(s3)CS(=O)(=O)C4)CC2)c1C`: the cytotoxicity was -3.7% (inactive).

As to `Cc1ccnc(SCC(=O)O)n1`, the cytotoxicity was -31.8% (inactive).

On to `Cc1ccc(C(C(=O)NC(C)(C)C)N(CC2CCCO2)C(=O)Cn2nnc(-c3ccc(C)o3)n2)cc1` (centres undefined), for which the cytotoxicity was -0.4% (inactive).

Regarding `O=C(COc1cccc(NC(=O)c2ccco2)c1)c1ccc(F)cc1`, the cytotoxicity is -13.8% (inactive).

For the compound `CC(C)c1nc2oc3c(NCC4CCCO4)ncnc3c2c2c1CCC2` (centres undefined), the cytotoxicity is 114% (active).

Consider `Cn1c(=O)c2c(nc(SCC(=O)NC3CCCCC3)n2C)n(C)c1=O`, for which the cytotoxicity was -18.4% (inactive).

With `CCOC(=O)c1nc2ccccc2s1`, the cytotoxicity was -0.3% (inactive).

With `CCN(CC)CCCN1C(=O)C(=O)/C(=C(/O)c2ccc(OC)c(Cl)c2)C1c1ccco1` (centres undefined), the cytotoxicity was 4.6% (inactive).

As for `O=C(Cc1cccs1)Nc1cccc(C(=O)Nc2ccco2)c1`, the cytotoxicity was 54.2% (active).

Take `COc1ccc(CNC(=O)C(C#N)c2nc3ccccc3nc2N2CCCC2)cc1` (centres undefined): the cytotoxicity was -15.8% (inactive).

With `FC(F)(F)c1cc(-c2ccco2)nc(-n2nc(C(F)(F)F)cc2C2CC2)n1`, the cytotoxicity was 5.7% (inactive).

`Cc1ccc(-c2nnn(CC(=O)N(c3ccccc3)C(C(=O)NC3CCCC3)c3ccco3)n2)o1` (centres undefined): the cytotoxicity was -1% (inactive).

As to `CCN(C(=O)CSc1nc2nc(C)cc(C)n2n1)c1ccccc1`, the cytotoxicity was -4% (inactive).

Regarding `CC(C)NC(=O)c1ccccc1NC(=O)CCS(=O)(=O)Cc1ccccc1`, the cytotoxicity was -16.4% (inactive).

On to `Cc1ccccc1OCC(O)Cn1c(N2CCN(c3ccccc3)CC2)nc2c1c(=O)[nH]c(=O)n2C` (centres undefined), for which the cytotoxicity is 82.9% (active).

With `CCCCOc1ccc(S(=O)(=O)Nc2cccnc2)cc1`, the cytotoxicity is -5.2% (inactive).

`Cc1cc(C)c2cc(C#N)c(SCC(=O)NCC3CCCO3)nc2c1` (centres undefined): the cytotoxicity was -15.1% (inactive).

In the case of `O=C(CSc1nc2ccccc2s1)Nc1ncccn1`, the cytotoxicity was -3.2% (inactive).

Take `O=C1CC(=O)N(Cc2cccs2)C(=O)N1`: the cytotoxicity is -15.3% (inactive).

Turning to `CCc1nnc(NC(=O)C2CCN(c3nccc(C)n3)CC2)s1`, the cytotoxicity was -2.7% (inactive).

As to `CC(C)Cc1nc(N2CCOCC2)c(C#N)c2c1CCC2`, the cytotoxicity was 74.1% (active).

Regarding `Fc1ccc(-c2cc3nc(-c4ccccc4)cc(N4CCN(CCN5CCOCC5)CC4)n3n2)cc1`, the cytotoxicity is 53% (active).

As for `CSc1ccc(NC(=O)CC(C)=O)cc1`, the cytotoxicity is -11.5% (inactive).

Consider `Cc1csc(NC(=O)CSc2nc(C)nc3c2c(=O)n(C)c(=O)n3C)n1`, for which the cytotoxicity is -1.2% (inactive).

For the compound `CCOC(=O)C1CCCN(C(=O)CCC(=O)Nc2ccc3nc(N4CCOCC4)cc(C)c3c2)C1` (centres undefined), the cytotoxicity was 9.9% (inactive).
